Compound activity (PubChem)
This is a sample that favours compounds with a hit; in the whole collection about 18% have one here.
HepG2 tox: qHTS for Inhibitors of TGF-b: Cytotox Counterscreen; hit rate 0.76% among 410,000; Potency, µM (highest dose often 46.1 µM), for inactives: at the top dose activity change, negative = cytotoxicity, usual class: cytotoxic; HepG2 CAGA-GFP viability, ATP luminescence, 18 h; AID 588856, 2011; also: potency is read from the fitted curve at half-maximal effect
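HepG2 CAGA-GFP cells (1000/well, DMEM with 1% FBS) received compound, then TGF-beta at 500 pg/mL final, and were incubated 18 hours at 37 degrees C. Viability was read by CellTiter-Glo luminescence. Media-only wells were set as complete cell-killing and DMSO as no toxicity.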
TGFb SMAD3 inh: qHTS for Inhibitors of TGF-b. HepG2 CAGA-GFP TGF-b/SMAD3 reporter, GFP fluorescence, 18 h; TGF-beta stimulated, 500 pg/mL final. Potency, µM (doses to about 46.1 µM), for inactives: top-dose activity, negative = inhibition, usual class: inhibitors. hit rate 1.2% among 410,000. AID 588855, 2011; also: potency is read from the fitted curve at half-maximal effect; % is scaled to controls: 0 for no effect and ±100 for the full control effect; nearly all actives have a fitted effect of over 65% in size
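HEPG2 CAGA-GFP cells (1000/well, DMEM with 1% FBS) were pre-incubated 2 h at 37 degrees C, given compound by pin tool, then stimulated with TGF-beta at 500 pg/mL final for 18 h before per-cell GFP fluorescence imaging.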
IL1B secr inh: qHTS for Inhibitors of Inflammasome Signaling: IL-1-beta AlphaLISA Primary Screen. hit rate 4.7% among 360,000. AID 743279, 2014. THP-1 LPS/ATP IL-1B secretion, AlphaLISA, 16 h; stronger effect = lower value. activity change, % at 57.5 µM; in the data active = activity change below about -50%; inconclusive = mostly about -30% to -49%; also: % is scaled to controls: 0 for no effect and ±100 for the full control effect
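Secreted IL-1B measured by AlphaLISA bead assay after 16 h compound exposure of THP-1 cells; compounds (final up to 57.5 uM) added 1 h before LPS (250 ng/mL) and ATP (1.25 mM) stimulation; lower signal means less secretion.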
TDP1 inh: qHTS Assay for Inhibitors of Tyrosyl-DNA Phosphodiesterase (TDP1); Tyrosyl-DNA phosphodiesterase 1 (Homo sapiens), Q9NUW8; recombinant TDP1, AlphaScreen DNA substrate cleavage; Potency, µM (highest dose often 130 µM), for the others: at the top dose activity change, negative = inhibition, usual class: inhibitors; hit rate 0.28% among 350,000; AID 485290, 2010; also: potency is read from the fitted curve at half-maximal effect; % is scaled to controls: 0 for no effect and ±100 for the full control effect; nearly all actives have a fitted effect of over 40% in size
Target sequence (Q9NUW8 whole entry, looked up): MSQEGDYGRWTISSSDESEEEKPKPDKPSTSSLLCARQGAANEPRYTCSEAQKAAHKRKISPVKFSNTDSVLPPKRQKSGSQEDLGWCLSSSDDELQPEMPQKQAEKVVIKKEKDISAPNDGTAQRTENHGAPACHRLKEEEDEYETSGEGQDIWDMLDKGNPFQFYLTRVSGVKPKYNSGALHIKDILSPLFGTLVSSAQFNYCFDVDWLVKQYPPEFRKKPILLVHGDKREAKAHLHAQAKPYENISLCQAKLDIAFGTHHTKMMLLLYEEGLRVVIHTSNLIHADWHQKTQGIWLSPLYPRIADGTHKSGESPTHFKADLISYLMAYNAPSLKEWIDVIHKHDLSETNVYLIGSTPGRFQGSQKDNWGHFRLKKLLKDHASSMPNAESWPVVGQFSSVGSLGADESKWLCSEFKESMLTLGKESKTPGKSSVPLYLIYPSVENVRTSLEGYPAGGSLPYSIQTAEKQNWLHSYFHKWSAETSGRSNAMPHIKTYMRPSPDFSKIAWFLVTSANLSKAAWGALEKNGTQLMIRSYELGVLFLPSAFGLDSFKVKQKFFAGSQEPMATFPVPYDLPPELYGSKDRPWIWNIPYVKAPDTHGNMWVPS
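Compounds were preincubated with Tdp1 (1 nM final) for 15 min at room temperature before substrate (15 nM final) started a 5 min reaction; beads (10 ug/ml final) were then added for 10 min before AlphaScreen detection.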
TDP1 cell CPT: qHTS for Inhibitors of human tyrosyl-DNA phosphodiesterase 1 (TDP1): qHTS in cells in presence of CPT; chicken DT40 Tdp1-/-;hTDP1 cells + 20 nM CPT, ATP luminescence, 48 h; Potency, µM (series often up to 46.2 µM), for inactives: top-dose activity change, negative = growth inhibition, hits mostly inhibitors; hit rate 12% among 420,000; AID 686979, 2013; also: potency is read from the fitted curve at half-maximal effect; % is scaled to controls: 0 for no effect and ±100 for the full control effect; nearly all actives have a fitted effect of over 55% in size
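Cell growth measured by CellTiter-Glo luminescence after a minimum 48 h, 37 C compound exposure with 20 nM CPT in Tdp1-knockout DT40 cells stably expressing hTDP1, seeded 400/well; qHTS titration format.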
TDP1 cell noCPT: qHTS for Inhibitors of human tyrosyl-DNA phosphodiesterase 1 (TDP1): qHTS in cells in absence of CPT; DT40 Tdp1-/- hTDP1 cells, no CPT, ATP luminescence, 48 h; Potency, µM (doses to about 46.2 µM), for inactives: top-dose activity change, negative = growth inhibition, hits mostly inhibitors; hit rate 15% among 420,000; also: potency is read from the fitted curve at half-maximal effect; % is scaled to controls: 0 for no effect and ±100 for the full control effect; nearly all actives have a fitted effect of over 55% in size
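Readout: luminescence from CellTiter-Glo after 30 min in the dark at RT. Cells: DT40 Tdp1-/- with stable hTDP1, 400/well. Exposure: compounds alone, ≥48 hr, 37 °C.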
An asterisk follows results filed as active; ? = inconclusive; nt = no result shown; [ ] = another dose, or the depositor's remark. Unless noted, calls follow the shape of the dose curve; as a rule, active = well fitted curve in the direction sought with a large enough effect; inconclusive = small, poorly fitted or top-dose-only effect, or another doubt; inactive = no such curve, though single readings can be large; an effect the other way counts as inactive or inconclusive.

SMILES	HepG2 tox	TGFb SMAD3 inh	IL1B secr inh	TDP1 inh	TDP1 cell CPT	TDP1 cell noCPT
Cc1ccc(NC(=O)C(C)Oc2ccccc2)cc1S(=O)(=O)N1CCCCCC1 (centres undefined)	-36%	?	-11	-3%	?	23µM*
CCCNC(=O)COc1ccccc1[N+](=O)[O-]	3%	14%	23	3%	11%	-5%
O=C(c1cc(-c2ccc(Cl)cc2)on1)N(Cc1ccc(F)cc1)Cc1ccco1	-1%	?	nt	-6%	?	21µM*
Cc1ccc(S(=O)(=O)N2CCN(Cc3nc4ccc(C)cc4o3)CC2)cc1	-33%	?	nt	1%	-26%	?
O=C(CCCc1ccc(-c2ccccc2F)cc1)Nc1ccc(O)cc1	nt	nt	nt	13%	nt	nt
O=C(/C=C/c1ccccc1)Nc1cccc(C(=O)NC2CC2)c1	4%	-29%	-64*	nt	-3%	-29%
CC[C@]12c3[nH]c4cc(-c5ccco5)ccc4c3CCN1C(=O)[C@@H](CC(=O)NCc1ccco1)C[C@@H]2C(=O)N1CCN(C(=O)C2CC2)CC1	2%	-1%	-16	4%[56.1 µM]	16µM*	16µM*
Cc1ccc(SCCN2CCC(C)CCC2=O)cc1 (centres undefined)	-14%	?	7	nt	-20%	?
CC(C)CC1NC(=O)N(CC(=O)N2c3ccccc3NC(=O)C2(C)C)C1=O (centres undefined)	-8%	-3%	-16	6%	-10%	3%
COc1ccc(NC(=O)Cn2c(C)cc3ccccc3c2=O)c(OC)c1	-20%	13%	nt	6%	6%	-7%
Cn1c(N)c(C(=O)N2CCN(c3ccccc3)CC2)c(=O)n(C)c1=O	1%	3%	10	nt	-3%	7%
O=C(NN1C(=O)c2ccccc2NC1c1ccccn1)c1ccccc1 (centres undefined)	-5%	-29%	11	-1%	16µM*	?
COc1ccc(-c2ccccc2[C@H]2[C@@H]3C=CC[C@@H](C)[C@@H]3C(=O)N2Cc2ccccc2)cc1	-49%	?	-10	0%[56.1 µM]	13µM*	10µM*
CC(=O)Nc1ccc(S(=O)(=O)NCCc2cn3ccsc3n2)cc1	-1%	7%	nt	3%	12%	-8%
COc1ccccc1OCC(=O)Nc1ccncc1	4%	8%	16	1%	-23%	?
C=CCOc1ccc(C(=O)/C=C2/C(=O)Nc3ccccc32)cc1	-39%	0%	-92*	nt	16µM*	13µM*
CCn1c(CNC(=O)c2ccc(Cl)cc2)nnc1SCC(=O)N1CCOCC1	-4%	3%	0	2%	4%	5%
Cc1cccc(C)c1-n1nnnc1C1(C)CCC(=O)N1Cc1ccc(F)cc1 (centres undefined)	nt	nt	17	nt	?	?
COc1ccccc1C1=NNC(=NCc2ccccc2)SC1	4%	4%	?	5%	13%	-15%
CCc1cccc(C)c1NC(=O)CCCSc1nc2ccccc2s1	-1%	-10%	10	3%	18µM*	16µM*
CCN(C[C@H]1N[C@@](CC)(C(=O)OC)[C@H]2C(=O)N(Cc3ccccc3)C(=O)[C@@H]12)S(=O)(=O)c1ccc(F)cc1	-2%	8%	-16	1%	?	21µM*
CCOC(=O)C1CN(S(=O)(=O)c2ccc(OC)cc2)c2ccccc2O1 (centres undefined)	-6%	-8%	45	nt	6%	-18%
Cc1nc2ccccc2n1CC(O)COc1ccc(C(=O)O)cc1 (centres undefined)	16%	-3%	nt	nt	-18%	9%
C=CCOc1ccccc1C(=O)/C=C1/C(=O)Nc2ccccc21	6.3µM*	?	?	nt	5.8µM*	2.9µM*
CCN(CC(=O)Nc1ccc(NC(C)=O)cc1)C(=O)/C=C/c1ccc(C)o1	1%	2%	-5	3%	-1%	16%
SMILES	HepG2 tox	TGFb SMAD3 inh	IL1B secr inh	TDP1 inh	TDP1 cell CPT	TDP1 cell noCPT
O=C(CSc1nnc(-c2cccnc2)n1-c1ccccc1)N1CCN(c2ccc(F)cc2)CC1	-19%	-7%	-6	6%	?	21µM*
COc1ccc(N2CC(NS(=O)(=O)c3cccs3)CC2=O)cc1OC (centres undefined)	3%	9%	35	-2%	-3%	-19%
Cc1cc2c3c(c1)C1(C(=O)N3C(C)(C)CC2C)C(C#N)=C(N)Oc2cc(O)ccc21 (centres undefined)	-30%	?	-25	7%	-13%	25µM*
CCN(CC)CCNC(=O)c1cc2c(s1)-c1ccccc1SC2	-50%	?	-9	nt	23µM*	16µM*
CCN(C(=O)COc1ccccc1)C1CCCCC1	-3%	1%	-14	0%	21µM*	?
COCCNC(=O)c1onc(CSc2ccccc2)c1C(=O)NCCOC	-5%	-2%	2	-2%	-8%	-1%
O=C(c1ccccc1)n1nc(-c2ccco2)nc1NCc1ccccc1Cl	-1%	5%	nt	6%	1%	-6%
COc1ccc(-c2nc3ccc(C)cn3c2Cc2ccc(C)cc2)cc1OC	-25%	?	-19	nt	23µM*	15µM*
COC(=O)[C@@]12CCCN1[C@H](c1ccc(-c3ccc(OC)cc3)c(OC)c1)[C@@H]1C(=O)N(C)C(=O)[C@@H]12	-28%	-13%	19	2%	4.1µM*	4.1µM*
CC(=O)Nc1cncc(-c2ccccc2F)n1	-66%	3%	7	nt	-14%	-17%
CCCCOC(=O)c1cccc(NC(=O)c2cc3ccccc3o2)c1	-51%	?	nt	0%[12.3 µM]	13µM*	5.2µM*
CC(/C=N/NC(=O)c1ccccc1F)=C\c1ccccc1	0%	2%	-11	2%[56.1 µM]	-19%	?
CN(C)c1ncc2nc(-c3cc(F)cc(F)c3)c(=O)n(C[C@H]3CCCO3)c2n1	nt	nt	nt	nt	-7%	19%
Cc1sc2ccccc2[n+]1CCCCBr	-21%	?	nt	nt	4µM*	5.6µM*
CCC(CC)C(=O)OCc1cc(=O)n2nc(C3CC3)sc2n1	14%	1%	nt	6%	-16%	?
